Hits are enriched below; roughly 12% of the tested compounds scored in any of these assays.
PI5P4Ka inh: inhibitors of human PI5P4K alpha. P48426. PI5P4Kalpha enzyme, ADP-Glo luminescence, 60 min; stronger effect = lower value. max response, %. actives 1.2% (n = 330,000); active = max response of -50% or lower; inconclusive = between -30% and -50%; inactive = -30% or higher; also: value at the top dose of about 77 µM; % is scaled to controls: 0 for no effect and ±100 for the full control effect
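ADP-Glo luminescence end-point after a 60 min room-temperature kinase reaction. PI5P4Kalpha and substrate in HEPES pH 7.4 buffer with EGTA, 0.1% CHAPS and 5% DMSO; ATP at 5 microM final.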
G9a block: G9a (human) methyltransferase inhibition | Q96KQ7 | G9a H3K9 monomethylation, AlphaScreen, 2 h | Potency, µM (top dose mostly 102 µM), inactives show at the top dose activity, negative = inhibition, hits mostly inhibitors | actives 8.8% (n = 350,000); also: potency is read from the fitted curve at half-maximal effect; % is scaled to controls: 0 for no effect and ±100 for the full control effect; nearly all actives have a fitted effect of over 75% in size
Target sequence (Q96KQ7 913-1193 limits assumed): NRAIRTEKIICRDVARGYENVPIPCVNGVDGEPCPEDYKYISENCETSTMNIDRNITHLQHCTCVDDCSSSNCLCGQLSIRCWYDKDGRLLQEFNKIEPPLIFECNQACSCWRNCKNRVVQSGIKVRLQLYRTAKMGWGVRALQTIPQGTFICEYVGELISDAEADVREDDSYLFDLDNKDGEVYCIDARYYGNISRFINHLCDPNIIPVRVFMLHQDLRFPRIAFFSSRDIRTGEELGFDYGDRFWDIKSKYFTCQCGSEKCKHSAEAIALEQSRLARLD
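G9a (20 nM) preincubated 15 min RT with compounds, then 500 nM biotinylated H3K9 peptide and 20 uM SAM added; 2 h RT reaction. Monomethyl-H3K9 product detected by AlphaScreen with anti-H3K9me1 antibody, streptavidin donor and anti-rabbit IgG acceptor beads.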
BAZ2B inh: blocks human BAZ2B; Q9UIF8; AlphaScreen BAZ2B-H3K14Ac peptide displacement; Potency, µM (titrated, usually from 114 µM), without a hit: at the top dose activity change, negative = inhibition, usual class: inhibitors; actives 4.4% (n = 360,000); AID 504333; also: potency is read from the fitted curve at half-maximal effect; % is scaled to controls: 0 for no effect and ±100 for the full control effect; nearly all actives have a fitted effect of over 60% in size
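BAZ2B (50 nM) with biotin-H3(5-23)K14Ac peptide (50 nM) in PBS pH 7.4, 0.01% Tween-20, preformed 30 min, then compound 30 min at room temperature; top concentration 110uM. AlphaScreen streptavidin donor/nickel chelate acceptor beads (10 ug/mL final), 20 min dark, signal read.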
HP1b chromo inh: blocks HP1-beta chromodomain binding to methylated histone tails | P83916 | AlphaScreen HP1-beta / biotin-H3K9me3 peptide binding | Potency, µM (highest dose often 114 µM), inactives show top-dose activity change, negative = inhibition, usual class: inhibitors | actives 0.56% (n = 390,000) | AID 540317; also: potency is read from the fitted curve at half-maximal effect; nearly all actives have a fitted effect of over 70% in size
Target sequence (P83916 whole entry, looked up): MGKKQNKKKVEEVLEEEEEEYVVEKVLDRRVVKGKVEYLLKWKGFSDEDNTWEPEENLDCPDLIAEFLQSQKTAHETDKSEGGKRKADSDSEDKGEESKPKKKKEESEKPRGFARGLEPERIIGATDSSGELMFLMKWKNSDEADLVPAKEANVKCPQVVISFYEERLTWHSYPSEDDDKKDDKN
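HP1-beta protein (50 nM final) preincubated 30 min at room temperature with biotinylated H3(1-18)K9me3 peptide (50 nM) in PBS pH 7.4, 0.01% Tween-20, then compound added for 30 min. AlphaScreen streptavidin donor/nickel chelate acceptor beads (10 ug/mL final), 30 min dark, luminescence read.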
JMJD2A Tudor: JMJD2A Tudor domain (human) inhibition; AID 504339; AlphaScreen JMJD2A-Tudor / H3K4me3 peptide binding; Potency, µM (series often up to 114 µM), for inactives: at the highest dose activity change, negative = inhibition, actives largely listed as inhibitors; actives 4.4% (n = 390,000); O75164; also: potency is read from the fitted curve at half-maximal effect; % is scaled to controls: 0 for no effect and ±100 for the full control effect; nearly all actives have a fitted effect of over 50% in size
PLK1 PBD block: blocks phosphopeptide binding to human PLK1 polo-box domain. Plk1 PBD binding of FITC phosphopeptide, fluorescence polarization. Potency, µM, for the others: max response, negative = inhibition, actives largely listed as inhibitors. actives 2.8% (n = 360,000); also: potency is read from the fitted curve at half-maximal effect; series mostly up to about 57 µM; % is scaled to controls: 0 for no effect and ±100 for the full control effect; nearly all actives have a fitted effect of over 65% in size
Numbers without * were called inactive; ? = inconclusive; · = not tested or not shown; [ ] = dose if it differs, or a comment. Unless noted, calls follow the shape of the dose curve; as a rule, active = well fitted curve in the direction sought with a large enough effect; inconclusive = small, poorly fitted or top-dose-only effect, or another doubt; inactive = no such curve, though single readings can be large; an effect the other way counts as inactive or inconclusive.

SMILES	PI5P4Ka inh	G9a block	BAZ2B inh	HP1b chromo inh	JMJD2A Tudor	PLK1 PBD block
Cc1ccc(-c2ccc(NC(=O)C3C4C=CC(C4)C3C(=O)O)cc2)o1 (stereo not given)	·	16µM*	?	14%	-32%	-5%
Cc1cc(C)n2c(SCC(=O)Nc3ccc(F)cc3F)nnc2n1	-5	?	-13%	-5%	89µM*	?
CCOc1ccc(NC(=S)NNC(=O)c2cc(Br)ccc2Cl)cc1	7	45µM*	-19%	-16%	-29%	-20%
COc1ccc(OC)c(NC(=O)Cn2nc3c(cc2=O)CCCC3)c1	·	-42%[59 µM]	-5%	16%	-16%	·
c1ccc(CNCc2nnc(-c3cc4ccccc4[nH]3)s2)cc1	·	·	·	·	-18%	·
CC(=O)Nc1ccccc1NS(=O)(=O)c1ccccc1NO	·	·	·	1%	-21%	·
CC(C)Oc1ccc(C(=O)NC2=NCCS2)cc1	?	3.5µM*	-28%	?	-26%	27µM*
COc1ccccc1CN1CCC2(CC1)CCN(S(C)(=O)=O)CC2	·	-2%[12.7 µM]	·	·	·	·
CCOc1ccc(-c2ccc(/C=C3/C(=N)N4C(C)=CSC4=NC3=O)o2)c([N+](=O)[O-])c1	-59*	?	?	-19%	?	3%
COc1ccc(OC)c(NC(=O)c2c(NCc3sccc3C)sc3c2CCCCC3)c1	·	?	?	0%	?	·
Nn1cnn(Cc2ccccc2)c1=S	-6	?	12%	-25%	-10%	24µM*
Cc1ccc(S(=O)(=O)N2CCN(C(=O)C3CCN(C(=O)c4ccc(F)cc4)CC3)CC2)c(C)c1	7	?	11%	10%	18µM*	-16%
Cc1ccc(C)c(Cn2c(SCC(=O)NCc3ccccc3)nc3ccccc32)c1	·	-2%[12.7 µM]	-9%	26%	-1%	·
COc1cccc(-n2nnnc2SCC(=O)NCCc2ccc(OC)c(OC)c2)c1	-5	4%	-17%	-11%	-34%	?
CC(C)c1nc2n(n1)C1(CCCCC1)[C@@H]1CCCC[C@@H]1N2	·	-14%[59 µM]	-30%	56%	-16%	·
Cc1onc(-c2c(F)cccc2Cl)c1C(=O)OCC(=O)N(C)c1ccccc1	-1	·	·	·	·	4%
Cc1cccc(N2CCN(C(=S)c3ccc([N+](=O)[O-])cc3)CC2)c1	-14	4µM*	11µM*	32µM*	40µM*	4.7µM*
COc1ccc(-c2nc(CS(=O)CC(=O)NC3CCCc4ccccc43)c(C)o2)cc1OC (stereo not given)	8	?	-25%	28%	-7%	-9%
Cc1cn(CCC(=O)Nc2ccccc2N2CCOCC2)c2ccccc12	1	-15%	-35%	-3%	-23%	5%
COc1ccc(NC(=O)c2coc(C)c2)cc1	-3	?	-8%	17%	-17%	-8%
Nc1nc(N2CCN(C(=O)c3ccco3)CC2)nc2ccc(Br)cc12	-30	50µM*	-36%	49%	-15%	?
CCN1CCN(CCNC(=O)c2ccc(/C=C3\Sc4ccccc4N(Cc4ccccc4F)C3=O)cc2)CC1	-7	50µM*	?	7%	56µM*	?
CCN(CC)CCCNC(=O)c1cn(CC)c2ccc(S(=O)(=O)N3CCC(C)CC3)cc2c1=O	·	18%[59 µM]	·	36%	1%	·
O=C1CCc2cc(NS(=O)(=O)c3ccc(Cl)cc3)cc3c2N1CC3	9	-37%[59 µM]	7%	12%	-7%	-12%
O=C1/C(=C/C=C/c2ccco2)SC(=S)N1NS(=O)(=O)c1ccccc1	-81*	3.2µM*	7.1µM*	10µM*	3.5µM*	11µM*
Cc1cc(-c2nsc(=O)o2)c(S(C)(=O)=O)s1	?	2µM*	0%	?	?	3.8µM*
O=C(Nc1cc(Cl)ccc1-n1cncn1)c1ccc([N+](=O)[O-])o1	?	50µM*	-32%	-13%	-30%	-23%

Screening results: PubChem BioAssay, National Center for Advancing Translational Sciences (NCATS)
